Measured values published in PubChem BioAssay (NCI).
Several values for one entry are separate records, joined by “and”; a condition that tells them apart may be missing. Equal entries are not always repeated. Compounds without any hit were thinned out: in the full panel of roughly 83,000, 20% have a hit.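 48-hour exposure, single concentration, 96-well plates; percent growth endpoint where 0 means no net growth. Active: below 10.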 Activity calls are given as the source filed them.

These molecules were tested on NCI-H23 lung (assay: NCI-60 one-dose screen, 48 h (100 = growth as untreated, 0 = no growth, -100 = all killed)). Settings: 10 µM.

| SMILES | growth |
| --- | --- |
| COc1ccc(C(=O)C(CN(C)C)CN(C)C)cc1 | 96.1% (inactive) |
| Cc1ccc(Sc2ccccc2N)cc1 | 72.3% (inactive) |
| O=[N+]([O-])c1cc[n+]([O-])cc1 | 100% (inactive) |
| CC1=CC(=C(c2ccc(N)cc2)c2ccc(N)cc2)C=CC1=N | 29.7% (inactive) and 44.7% (inactive) |
| CN(C)CCOC1(Cc2ccc(Cl)cc2Cl)CCC(C(C)(C)C)CC1 (configuration not stated) | 33.4% (inactive) and 36.7% (inactive) |
| Cc1cc(N(CCOS(C)(=O)=O)CCOS(C)(=O)=O)ccc1C=Nc1ccc(-c2nc(Cc3ccccc3)sc2C)cc1 | 31% (inactive) |
| C#CCN(Cc1ccc2nc(N)[nH]c(=O)c2c1)c1ccc(C(=O)NC(CCC(=O)O)C(=O)O)cc1 (configuration not stated) | 99.2% (inactive) |
| C=C1C(=O)OC2CC1C(OC(C)=O)C/C(C)=C/CC/C(C)=C\CCC2(C)O (configuration not stated) | 11.1% (inactive) |

These molecules were tested on NCI-H226 lung in the same assay as above. Settings: 10 µM.

| SMILES | growth |
| --- | --- |
| COc1ccc(C(=O)C(CN(C)C)CN(C)C)cc1 | 113% (inactive) |
| Cc1ccc(Sc2ccccc2N)cc1 | 106% (inactive) |
| O=[N+]([O-])c1cc[n+]([O-])cc1 | 105% (inactive) |
| CC1=CC(=C(c2ccc(N)cc2)c2ccc(N)cc2)C=CC1=N | 17% (inactive) and 51.4% (inactive) |
| CN(C)CCOC1(Cc2ccc(Cl)cc2Cl)CCC(C(C)(C)C)CC1 (configuration not stated) | 53% (inactive) and 33.9% (inactive) |
| Cc1cc(N(CCOS(C)(=O)=O)CCOS(C)(=O)=O)ccc1C=Nc1ccc(-c2nc(Cc3ccccc3)sc2C)cc1 | 61.6% (inactive) |
| C#CCN(Cc1ccc2nc(N)[nH]c(=O)c2c1)c1ccc(C(=O)NC(CCC(=O)O)C(=O)O)cc1 (configuration not stated) | 80.8% (inactive) |
| C=C1C(=O)OC2CC1C(OC(C)=O)C/C(C)=C/CC/C(C)=C\CCC2(C)O (configuration not stated) | 15.9% (inactive) |

Each molecule was assayed on NCI-H322M lung in the same assay as above. Settings: 10 µM.

| SMILES | growth |
| --- | --- |
| COc1ccc(C(=O)C(CN(C)C)CN(C)C)cc1 | 98% (inactive) |
| Cc1ccc(Sc2ccccc2N)cc1 | 105% (inactive) |
| O=[N+]([O-])c1cc[n+]([O-])cc1 | 133% (inactive) |
| CC1=CC(=C(c2ccc(N)cc2)c2ccc(N)cc2)C=CC1=N | 26.3% (inactive) and 38.5% (inactive) |
| CN(C)CCOC1(Cc2ccc(Cl)cc2Cl)CCC(C(C)(C)C)CC1 (configuration not stated) | 70% (inactive) and 76.3% (inactive) |
| Cc1cc(N(CCOS(C)(=O)=O)CCOS(C)(=O)=O)ccc1C=Nc1ccc(-c2nc(Cc3ccccc3)sc2C)cc1 | -18.9% (active) |
| C#CCN(Cc1ccc2nc(N)[nH]c(=O)c2c1)c1ccc(C(=O)NC(CCC(=O)O)C(=O)O)cc1 (configuration not stated) | 90.3% (inactive) |
| C=C1C(=O)OC2CC1C(OC(C)=O)C/C(C)=C/CC/C(C)=C\CCC2(C)O (configuration not stated) | 67.3% (inactive) |

The molecules below were run on HOP-62 NSCLC in the same assay as above. Settings: 10 µM.

| SMILES | growth |
| --- | --- |
| COc1ccc(C(=O)C(CN(C)C)CN(C)C)cc1 | 97.9% (inactive) |
| Cc1ccc(Sc2ccccc2N)cc1 | 100% (inactive) |
| O=[N+]([O-])c1cc[n+]([O-])cc1 | 131% (inactive) |
| CC1=CC(=C(c2ccc(N)cc2)c2ccc(N)cc2)C=CC1=N | 31.4% (inactive) and 20.6% (inactive) |
| CN(C)CCOC1(Cc2ccc(Cl)cc2Cl)CCC(C(C)(C)C)CC1 (configuration not stated) | 39.8% (inactive) and 42.1% (inactive) |
| Cc1cc(N(CCOS(C)(=O)=O)CCOS(C)(=O)=O)ccc1C=Nc1ccc(-c2nc(Cc3ccccc3)sc2C)cc1 | 36% (inactive) |
| C#CCN(Cc1ccc2nc(N)[nH]c(=O)c2c1)c1ccc(C(=O)NC(CCC(=O)O)C(=O)O)cc1 (configuration not stated) | 82.3% (inactive) |
| C=C1C(=O)OC2CC1C(OC(C)=O)C/C(C)=C/CC/C(C)=C\CCC2(C)O (configuration not stated) | 106% (inactive) |

What follows are molecules tested on NCI-H460 lung in the same assay as above. Settings: 10 µM.

| SMILES | growth |
| --- | --- |
| COc1ccc(C(=O)C(CN(C)C)CN(C)C)cc1 | 102% (inactive) |
| Cc1ccc(Sc2ccccc2N)cc1 | 41.3% (inactive) |
| O=[N+]([O-])c1cc[n+]([O-])cc1 | 103% (inactive) |
| CC1=CC(=C(c2ccc(N)cc2)c2ccc(N)cc2)C=CC1=N | 6.34% (active) |
| CN(C)CCOC1(Cc2ccc(Cl)cc2Cl)CCC(C(C)(C)C)CC1 (configuration not stated) | -65.8% (active) and -61.2% (active) |
| Cc1cc(N(CCOS(C)(=O)=O)CCOS(C)(=O)=O)ccc1C=Nc1ccc(-c2nc(Cc3ccccc3)sc2C)cc1 | -38.3% (active) |
| C#CCN(Cc1ccc2nc(N)[nH]c(=O)c2c1)c1ccc(C(=O)NC(CCC(=O)O)C(=O)O)cc1 (configuration not stated) | 80.1% (inactive) |
| C=C1C(=O)OC2CC1C(OC(C)=O)C/C(C)=C/CC/C(C)=C\CCC2(C)O (configuration not stated) | 21.7% (inactive) |

The molecules below were run on HOP-92 NSCLC in the same assay as above. Settings: 10 µM.

| SMILES | growth |
| --- | --- |
| COc1ccc(C(=O)C(CN(C)C)CN(C)C)cc1 | 44% (inactive) |
| Cc1ccc(Sc2ccccc2N)cc1 | 101% (inactive) |
| O=[N+]([O-])c1cc[n+]([O-])cc1 | 116% (inactive) |
| CC1=CC(=C(c2ccc(N)cc2)c2ccc(N)cc2)C=CC1=N | 2.19% (active) and 63% (inactive) |
| CN(C)CCOC1(Cc2ccc(Cl)cc2Cl)CCC(C(C)(C)C)CC1 (configuration not stated) | 47.9% (inactive) and 43% (inactive) |
| C#CCN(Cc1ccc2nc(N)[nH]c(=O)c2c1)c1ccc(C(=O)NC(CCC(=O)O)C(=O)O)cc1 (configuration not stated) | 86.9% (inactive) |
| C=C1C(=O)OC2CC1C(OC(C)=O)C/C(C)=C/CC/C(C)=C\CCC2(C)O (configuration not stated) | -28.6% (active) |
